# Assay outcomes from PubChem BioAssay.
# Yeast superoxide: caloric restriction mimetics inhibiting age-related superoxide in yeast. superoxide response (% of plate mean), % at 10 µM. 330,000 tested, 0.18% active. S. cerevisiae aged cells, superoxide DHE fluorescence; active compounds read low. AID 2690;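 active = superoxide response under a set limit, about three screen SD below normal, cut at about 65% in these data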;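 also: yeast aged for seven days with compound at 30 °C before DHE staining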
# PLCg1 inh: inhibitors of human phospholipase C gamma1; P19174; purified PLC-gamma1, fluorogenic substrate, fluorescence; inhibition, % at 12.2 µM; 370,000 tested, 0.84% active; AID 720700; in the data active = inhibition above about 9.5%
# AHR act: activators of human aryl hydrocarbon receptor; 320,000 tested, 2.5% active; activation, % at 5 µM; AID 2796; AHR-responsive luciferase reporter cells, luminescence; in the data active = activation above about 47%
# sPLA2-III inh: Inhibits HGIII-sPLA2 liposome hydrolysis, primary screen; QFRET BODIPY PC-A2 liposome hydrolysis, fluorescence; inhibition, % at 12.2 µM; 370,000 tested, 0.56% active; AID 743126;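 active = inhibition above mean plus 3 SD of compounds lying within the high and low control bounds, cut at about 19% in these data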
# PLCb3 inh: blocks human PLC-beta3 enzyme activity; Q01970; Purified PLC-beta3, fluorogenic substrate, fluorescence; inhibition, % at 12.2 µM; 370,000 tested, 0.18% active; in the data active = inhibition above about 11%
# HIF activator: HIF pathway transcriptional activation | U2OS HRE-luciferase reporter, luminescence; normalized: DMSO 0%, desferrioxamine 100% | activation, % at 7.5 µM (by protocol) | 300,000 tested, 0.32% active | AID 1910;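 active = mean activation of at least 10% of the iron chelator positive control signal, with at least half of replicates also reaching 10%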
# Hits are given with their value; - = inactive; . = no result shown; ! = not active in a repeat. Only some compounds are listed: those with a hit (about 3.9% of all), similar ones and a draw of the others.
SMILES,Yeast superoxide,PLCg1 inh,AHR act,sPLA2-III inh,PLCb3 inh,HIF activator
O=C(O)c1cc(=O)c2ccccc2o1,-,-,-,-,-,-
O=C(CNc1cccc(C(F)(F)F)c1)N/N=C/c1cccc(Br)c1,-,-,101.1,-,-,-
O=C(NCCCc1ccccc1)[C@H](Cc1ccccc1)NC1(C(=O)NCCc2c[nH]c3ccccc23)CCOCC1,.,-,.,-,-,.
Cc1ccc(NC(=O)C(C)Sc2nnc(-c3cccnc3)n2-c2ccccc2)cc1 (configuration not stated),-,-,-,-,-,-
COc1cc(SC)ccc1C(=O)Nc1ccc(C)cc1,-,-,-,-,-,-
C/C(=N\NC(=O)CNc1cccc(C(F)(F)F)c1)c1cccc(Br)c1,-,-,75.2,-,-,-
O=C1CCCCC1Nc1ccc2ccccc2c1 (configuration not stated),.,-,.,-,-,.
O=[N+]([O-])c1cc(Cl)ccc1-c1nc(-c2ccccc2)no1,-,-,-,-,-,-
CCn1c(SCc2ccc(C(C)(C)C)cc2)nnc1-c1ccc(C(C)(C)C)cc1,.,-,.,-,-,.
COC(=O)[C@]12C[C@H](CC(=O)N3CCCCC3)C(=O)N(Cc3ccco3)C1=C[C@H](C1CCCC1)O[C@@H]2C,.,-,.,-,-,.
COc1ccc(-c2cc(C(=O)N(C)Cc3ccccc3F)c3ccccc3n2)cc1OC,-,-,71.1,-,-,-
Cc1ccc(C(=O)C2CCN(CC(=O)N3CCCC3)CC2)cc1,.,-,.,-,-,.
O=C(N/C(=C/c1cccnc1)C(=O)N1CCCCCC1)c1cccc(Br)c1,-,-,48,-,-,-
O=C(NCC1CCCO1)c1cccc(S(=O)(=O)N2CCCCC2)c1 (configuration not stated),.,-,.,-,-,.
CN(C)c1ccc(C2C3CCCc4ccccc4C3=NN2C)cc1 (configuration not stated),-,-,61,-,-,-
Cc1ccc(C)c(S(=O)(=O)N2CCN(Cc3ccc(O)c4ncccc34)CC2)c1,-,-,-,-,-,28.9
Cc1ccc(N=Nc2ccc(O)c3ncccc23)cc1,-,-,47,-,-,147
N#Cc1nc(COc2ccccc2)oc1NCCCn1ccnc1,-,-,79.0,-,-,.
COCCn1c(SCC(=O)Nc2ccc(C(N)=O)cc2)nc2c([nH]c3ccccc32)c1=O,-,-,51.8,-,-,-
O=C(Nc1cccc(F)c1)OCCN1CCCC12CCC(c1ccccc1)CC2 (configuration not stated),.,-,.,-,-,.
COc1ccccc1NS(=O)(=O)c1ccccc1C#N,-,-,-,-,-,-
COc1ccc2oc(=O)c(C(=O)Nc3cccc(C(C)=O)c3)cc2c1,-,-,-,-,-,-
COc1ccc(-c2[nH]c(-c3ccc4c(c3)OCO4)nc2-c2ccccc2)cc1,-,-,74,-,-,-
CN1CCN(NC(=O)/C=C/c2cccc(Cl)c2)CC1,-,-,-,-,-,-
COC(=O)[C@]12C[C@H](CC(=O)N3CCCCC3)C(=O)N(Cc3ccc(Cl)cc3Cl)C1=C[C@H](C(C)C)O[C@@H]2C1CC1,.,-,.,-,-,.
SMILES,Yeast superoxide,PLCg1 inh,AHR act,sPLA2-III inh,PLCb3 inh,HIF activator
CC1CCN(c2c(NCc3ccc(C(=O)NCc4ccco4)cc3)c(=O)c2=O)CC1,-,-,-,-,-,-
CCn1nc(NC(=O)C2CCCO2)c2cc3cc(C)ccc3nc21 (configuration not stated),-,-,67.1,-,-,-
CCCCCC(=O)Nc1nc(C)c(-c2csc(Nc3cc(Cl)ccc3OC)n2)s1,-,-,50.5,-,-,-
CCCC1CCC2(CCCN2CCOC(=O)Nc2ccccc2OC)CC1 (configuration not stated),.,-,.,-,-,.
O=C(Nc1ccccc1)Nc1cccc2cccnc12,-,-,70.9,-,-,-
COCCNC(=O)C(=O)NCC1OCCN1S(=O)(=O)c1cc(F)ccc1F (configuration not stated),-,-,-,-,-,17.2
CN1C(=O)C[C@@](C#N)(C(=O)NCc2ccc3c(c2)OCO3)[C@H]1c1ccccc1,.,-,.,-,-,.
COc1ccc(OCc2cc(C(=O)N3CCC(OC)CC3)no2)c2ccccc12,-,-,51.0,-,-,-
COC(=O)[C@]12C[C@H](CC(=O)NCc3cccc(C(F)(F)F)c3)C(=O)N(Cc3ccco3)C1=C[C@H](COCc1ccccc1)O[C@@H]2C,.,-,.,-,-,.
COc1ccccc1N1CCN(C(=O)c2ccc(Cn3c(=S)[nH]c4cc5c(cc4c3=O)OCO5)cc2)CC1,-,-,-,-,-,-
COc1ccc(/C=C/C(=O)Nc2cccc(S(=O)(=O)N3CCOCC3)c2)cc1OC,.,-,.,-,-,.
O=C(NC(=S)Nc1ccccc1O)c1cncc(Br)c1,-,-,54,-,-,-
Cc1cc(-n2c(SCc3ccccc3F)nc3n[nH]c(C)c3c2=N)ccc1Cl,-,-,55,-,-,-
Cc1nnc(N/N=C/c2ccc(-c3ccc(Br)cc3)o2)n1N,-,-,49.4,-,-,-
COc1cccc(-c2nc(-c3cccc(C)c3)nc3cc(Cl)ccc23)c1,.,-,.,-,-,.
CC[C@]12c3[nH]c4ccc(OC)cc4c3CCN1C(=O)C(CC(=O)NCc1cccc(C(F)(F)F)c1)C[C@@H]2C(=O)N1CCN(C(=O)c2ccco2)CC1 (some centres not stated),-,11.4,.,-,-,.
Cn1c(=O)c2ccccc2n(CC(=O)N2CCCc3ccccc32)c1=O,-,-,-,-,-,-
Cc1ccc(-n2c(C(C)C)nc3oc4ccccc4c(=O)c3c2=O)cc1,-,-,74.6,-,-,-
Cc1cc(=O)oc2c(C(=O)/C=C\c3cccs3)c(O)ccc12,-,-,72.8,-,-,-
CC(C)(C)OC(=O)N1CCC(NC(=O)c2nc[nH]c2C(=O)NC2CCN(C(=O)OC(C)(C)C)CC2)CC1,-,-,-,-,-,.
Cc1ccc(NC(=O)N2CCC(NC(=O)c3cccc(C)c3)CC2)cc1,-,-,-,-,-,150.5
CNC(C)C(=O)NC(C(=O)N1CCCC1C(=O)NNc1ccccc1)C(C)C (configuration not stated),-,-,-,-,-,.
Fc1ccc(Nc2ncnc3sc4c(c23)CCC4)cc1F,-,-,49,-,-,-
CCCCn1c(N)c(N(CC(C)C)C(=O)C(C)SCc2nc3sc(C)c(C)c3c(=O)[nH]2)c(=O)[nH]c1=O (configuration not stated),-,-,-,-,-,-
Oc1ccc(CN2CCN(c3ccccc3)CC2)c2cccnc12,-,.,-,.,.,-
O=C(c1ccc(OC2CCN(Cc3ccc(F)cc3)CC2)cc1)N1CCCC1,-,-,-,-,-,53
NC(=O)CSc1nnc(-c2ccccn2)n1Cc1ccco1,-,-,-,-,-,-
C/C(=N\Nc1nc2ccccc2[nH]1)c1ccc2c(c1)OCO2,-,-,128.1,-,-,-
O=C(NCCc1ccccc1Cl)[C@@H]1CCCN1C(=O)[C@H](Cc1cccnc1)NC(=O)N1CCOCC1,.,-,.,-,-,.
CC(C)N(C)Cc1nnnn1CC(=O)N(C)Cc1ccc(F)cc1,-,-,49.4,-,-,-
